Test results taken from PubChem BioAssay AID1159580 (chemical genetic matrix, 2015).
Several values for one entry are separate records, joined by “and”; a condition that tells them apart may be missing. Equal values may be shown once. Screen size: about 5,500 compounds; about 2,000 (36%) were called active. Roughly 18% stayed inconclusive and do not appear here. Cut-off read from the data, not from the text of the source: active = normalized growth mostly below about 0.91 (no sharp cut-off); inconclusive = no clear call, values can overlap the other calls; inactive = mostly above about 0.92. The list shows a part of the results.

Test: chemical genetic growth profiling, strain panel (AID 1159580);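 note: tested at 20 µM; growth read once vehicle control cultures reached saturation at 30 °C; 1 = growth at the plate median or of vehicle wells; lower values mean less growth of the strain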
Settings: S. cerevisiae deletion strains, growth OD

Q: What does the source list for `CC1OC(O[C@H]2/C=C/C=C/C=C/C=C/C=C/C=C/C=C/[C@H](C)[C@@H](O)[C@@H](C)[C@H](C)OC(=O)CC(O)CC(O)CCC(O)C(O)CC(O)C[C@]3(O)C[C@H](O)C(C(=O)O)C(C2)O3)C(O)[C@H](N)C1O` (stereo partly specified)?
A: normalized growth (locus YAL021C, strain ccr4, stronger effect = lower value): 0.0628 (active); normalized growth (locus YAL026C, strain drs2, stronger effect = lower value): 0.059 (active); normalized growth (locus YAL030W, strain snc1, stronger effect = lower value): 0.995 (inactive); normalized growth (locus YBL061C, strain skt5, stronger effect = lower value): 1 (inactive); normalized growth (locus YBR009C, strain hhf1, stronger effect = lower value): 0.987 (inactive); normalized growth (locus YBR021W, strain FUR4, stronger effect = lower value): 1.02 (inactive); normalized growth (locus YBR023C, strain chs3, stronger effect = lower value): 0.957 (inactive); normalized growth (locus YBR171W, strain sec66, stronger effect = lower value): 0.0768 (active); normalized growth (locus YBR229C, strain ROT2, stronger effect = lower value): 0.996 (inactive); normalized growth (locus YBR231C, strain swc5, stronger effect = lower value): 0.912 (inactive); normalized growth (locus YBR279W, strain paf1, stronger effect = lower value): 0.984 (inactive); normalized growth (locus YCL011C, strain gbp2, stronger effect = lower value): 1 (inactive); normalized growth (locus YCL016C, strain dcc1, stronger effect = lower value): 0.996 (inactive); normalized growth (locus YCL029C, strain bik1, stronger effect = lower value): 1.02 (inactive); normalized growth (locus YCL069W, strain vba3, stronger effect = lower value): 0.977 (inactive); normalized growth (locus YCR088W, strain abp1, stronger effect = lower value): 0.0609 (active); normalized growth (locus YDL005C, strain med2, stronger effect = lower value): 0.0884 (active); normalized growth (locus YDL035C, strain GPR1, stronger effect = lower value): 1 (inactive); normalized growth (locus YDL040C, strain nat1, stronger effect = lower value): 1.01 (inactive); normalized growth (locus YDL074C, strain BRE1, stronger effect = lower value): 1.03 (inactive); normalized growth (locus YDL101C, strain DUN1, stronger effect = lower value): 1 (inactive); normalized growth (locus YDL134C, strain PPH21, stronger effect = lower value): 0.986 (inactive); normalized growth (locus YDL185W, strain tfp1, stronger effect = lower value): 1.04 (inactive); normalized growth (locus YDL192W, strain arf1, stronger effect = lower value): 1.01 (inactive); normalized growth (locus YDR001C, strain nth1, stronger effect = lower value): 0.0792 (active); normalized growth (locus YDR069C, strain doa4, stronger effect = lower value): 0.0722 (active); normalized growth (locus YDR101C, strain arx1, stronger effect = lower value): 1.06 (inactive); normalized growth (locus YDR137W, strain rgp1, stronger effect = lower value): 0.252 (active); normalized growth (locus YDR159W, strain sac3, stronger effect = lower value): 0.696 (active); normalized growth (locus YDR162C, strain NBP2, stronger effect = lower value): 0.974 (inactive); normalized growth (locus YDR195W, strain ref2): 0.132 (active); normalized growth (locus YDR297W, strain sur2, stronger effect = lower value): 0.981 (inactive); normalized growth (locus YDR318W, strain mcm21, stronger effect = lower value): 0.999 (inactive); normalized growth (locus YDR334W, strain swr1, stronger effect = lower value): 0.115 (active); normalized growth (locus YDR335W, strain msn5, stronger effect = lower value): 0.508 (active); normalized growth (locus YDR388W, stronger effect = lower value): 1.02 (inactive); normalized growth (locus YDR392W, strain spt3, stronger effect = lower value): 0.07 (active); normalized growth (locus YDR502C, strain sam2, stronger effect = lower value): 1.01 (inactive); normalized growth (locus YEL003W, strain gim4, stronger effect = lower value): 0.0549 (active); normalized growth (locus YEL037C, strain rad23, stronger effect = lower value): 0.193 (active); normalized growth (locus YEL061C, strain CIN8 (second series), stronger effect = lower value): 0.064 (active); normalized growth (locus YEL061C, strain CIN8, stronger effect = lower value): 1.01 (inactive); normalized growth (locus YER015W, strain faa2, stronger effect = lower value): 1 (inactive); normalized growth (locus YER016W, strain bim1, stronger effect = lower value): 0.819 (active); normalized growth (locus YER110C, stronger effect = lower value): 1.01 (inactive); normalized growth (locus YER111C, strain swi4, stronger effect = lower value): 0.0759 (active); normalized growth (locus YER155C, strain BEM2 (second series), stronger effect = lower value): 0.778 (active); normalized growth (locus YER155C, strain BEM2, stronger effect = lower value): 1 (inactive); normalized growth (locus YER167W, strain BCK2, stronger effect = lower value): 1.01 (inactive); normalized growth (locus YFR010W, strain ubp6, stronger effect = lower value): 0.065 (active); normalized growth (locus YGL078C, strain dbp3, stronger effect = lower value): 1 (inactive); normalized growth (locus YGL086W, strain mad1, stronger effect = lower value): 1.07 [resistant] (active); normalized growth (locus YGL167C, strain pmr1, stronger effect = lower value): 1.05 (inactive); normalized growth (locus YGL173C, strain kem1, stronger effect = lower value): 0.982 (inactive); normalized growth (locus YGL227W, strain vid30, stronger effect = lower value): 0.0641 (active); normalized growth (locus YGL240W, strain doc1, stronger effect = lower value): 0.856 (active); normalized growth (locus YGL248W, strain PDE1, stronger effect = lower value): 0.964 (inactive); normalized growth (locus YGL253W, strain hxk2, stronger effect = lower value): 0.0796 (active); normalized growth (locus YGR135W, strain pre9, stronger effect = lower value): 0.997 (inactive); normalized growth (locus YGR229C, strain SMI1, stronger effect = lower value): 0.904 (inactive); normalized growth (locus YGR252W, strain gcn5, stronger effect = lower value): 0.952 (inactive); normalized growth (locus YHR013C, strain ard1, stronger effect = lower value): 1.38 [resistant] (active); normalized growth (locus YHR027C, strain rpn1, stronger effect = lower value): 0.991 (inactive); normalized growth (locus YHR030C, strain SLT2, stronger effect = lower value): 1.01 (inactive) and 0.099 (active); normalized growth (locus YHR079C, strain IRE1 (second series), stronger effect = lower value): 1.01 (inactive); normalized growth (locus YHR079C, strain IRE1, stronger effect = lower value): 0.111 (active); normalized growth (locus YHR094C, strain hxt1, stronger effect = lower value): 1.01 (inactive); normalized growth (locus YHR129C, strain ARP1, stronger effect = lower value): 1.01 (inactive); normalized growth (locus YHR142W, strain chs7, stronger effect = lower value): 0.843 (active); normalized growth (locus YHR200W, strain rpn10, stronger effect = lower value): 1.02 (inactive); normalized growth (locus YIL066C, strain RNR3, stronger effect = lower value): 0.996 (inactive); normalized growth (locus YIL073C, strain SPO22, stronger effect = lower value): 1.11 (inactive); normalized growth (locus YIL125W, strain kgd1, stronger effect = lower value): 1.01 (inactive); normalized growth (locus YIR030C, strain dcg1, stronger effect = lower value): 1.01 (inactive); normalized growth (locus YJL092W, strain hpr5, stronger effect = lower value): 0.0636 (active); normalized growth (locus YJL095W, strain BCK1 (second series), stronger effect = lower value): 1 (inactive); normalized growth (locus YJL095W, strain BCK1, stronger effect = lower value): 0.993 (inactive) and 0.102 (active); normalized growth (locus YJL115W, strain asf1, stronger effect = lower value): 0.893 (active); normalized growth (locus YJL129C, strain trk1, stronger effect = lower value): 0.0757 (active); normalized growth (locus YJL134W, strain LCB3, stronger effect = lower value): 1.01 (inactive); normalized growth (locus YJL154C, strain vps35, stronger effect = lower value): 0.987 (inactive); normalized growth (locus YJL164C, strain tpk1, stronger effect = lower value): 0.996 (inactive); normalized growth (locus YJL166W, strain qcr8, stronger effect = lower value): 0.987 (inactive); normalized growth (locus YJL168C, strain set2, stronger effect = lower value): 1.01 (inactive); normalized growth (locus YJL187C, strain SWE1 (second series), stronger effect = lower value): 0.99 (inactive); normalized growth (locus YJR043C, strain POL32, stronger effect = lower value): 0.95 (inactive)
